From PubChem BioAssay
The list is not random: actives were taken first. Their share in the collection is about 2.8%.
CtBP-E1A blk = CtBP/E1A binding inhibition; AID 651724; activity change, % (test concentration not listed); AlphaScreen GST-E1A/His-CtBP binding, 1536-well; hits give low values; 340,000 tested, 0.49% active; in the data active = activity change below about -65%; inconclusive = mostly about -30% to -63%; also: % is scaled to controls: 0 for no effect and ±100 for the full control effect
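In 5 uL wells, 23 nL compound meets equimolar GST-E1A and His-CtBP (5X stock 125 nM each) for 2 h, 37 °C. Beads (5X, 50 ug/mL) then 1 h, 37 °C, dark.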
HepG2 tox = HepG2 cytotoxicity, counter-screen for TGF-b inhibitors. 410,000 tested, 0.76% active. Potency, µM (doses to about 46.1 µM), without a hit: at the highest dose activity change, negative = cytotoxicity, hits mostly cytotoxic. HepG2 CAGA-GFP viability, ATP luminescence, 18 h. AID 588856; also: potency is read from the fitted curve at half-maximal effect
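HepG2 CAGA-GFP cells (1000/well, DMEM with 1% FBS) received compound, then TGF-beta at 500 pg/mL final, and were incubated 18 hours at 37 degrees C. Viability was read by CellTiter-Glo luminescence. Media-only wells were set as complete cell-killing and DMSO as no toxicity.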
Six1-Eya2 inh = Six1/Eya2 interaction inhibition; Q15475+O00167; 360,000 tested, 0.56% active; activity change, % (concentration not given with the values); AlphaScreen GST-Six1/His-Eya2 binding, biochemical; hits give low values; in the data active = activity change below about -65%; inconclusive = mostly about -30% to -63%; also: % is scaled to controls: 0 for no effect and ±100 for the full control effect
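GST-Six1 + His-Eya2 (5X stock: 250/500 nM); Tris pH 8.0, 300 mM NaCl, 0.05% BSA, 0.02% Tween 20; GSH donor/Ni acceptor beads; 1 h 37 °C dark; AlphaScreen readout.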
ATXN2 expr inh = inhibitors of ATXN2 expression; HEK-293 ATXN2-luciferase reporter, luminescence, 24 h; Potency, µM (series often up to 57 µM), for the others: top-dose activity change, negative = inhibition, actives largely listed as inhibitors; AID 1745845; 360,000 tested, 0.72% active; also: potency is read from the fitted curve at half-maximal effect; % is scaled to controls: 0 for no effect and ±100 for the full control effect; nearly all actives have a fitted effect of over 55% in size
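qHTS (up to 57 uM final) was run with 24 h compound exposure of reporter cells at 37 °C. Each well was multiplexed: SteadyGlo luminescence measured ATXN2-luciferase expression after a fluorogenic Gly-Phe-AFC viability readout (25 uM final).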
TGFb inhibitor = blocks TGF-b signaling. 410,000 tested, 1.2% active. Potency, µM (doses to about 46.1 µM), without a hit: at the highest dose activity, negative = inhibition, usual class: inhibitors. HepG2 CAGA-GFP TGF-b/SMAD3 reporter, GFP fluorescence, 18 h; TGF-beta stimulated, 500 pg/mL final. AID 588855; also: potency is read from the fitted curve at half-maximal effect; % is scaled to controls: 0 for no effect and ±100 for the full control effect; nearly all actives have a fitted effect of over 65% in size
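Per well, imaged GFP fluorescence of HEPG2 CAGA-GFP cells gives the signal; cells get compound, then TGF-beta (500 pg/mL final), 18 h at 37 degrees C; %Activity versus -TGF-beta and +DMSO controls.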
ATXN viability = viability counter-screen for ATXN expression inhibitors | 400,000 tested, 0.49% active | Potency, µM (series often up to 56.7 µM), hits mostly cytotoxic | S2 cells (HEK-293 line with an ATXN2-luciferase reporter) viability, CellTiter-Fluor protease fluorescence, 24 h; also: potency is read from the fitted curve at half-maximal effect; nearly all actives have a fitted effect of over 40% in size
* hit, by the source's call; i = inactive; u = inconclusive; x = no result shown; [ ] = another dose, or the depositor's remark. Unless noted, calls follow the shape of the dose curve; as a rule, active = well fitted curve in the direction sought with a large enough effect; inconclusive = small, poorly fitted or top-dose-only effect, or another doubt; inactive = no such curve, though single readings can be large; an effect the other way counts as inactive or inconclusive.

SMILES	CtBP-E1A blk	HepG2 tox	Six1-Eya2 inh	ATXN2 expr inh	TGFb inhibitor	ATXN viability
COc1ccc(CCNC(=O)c2cnn(-c3nccc(-c4cccs4)n3)c2C)cc1OC	x	x	x	x	x	i
CCOCCCNc1nc(=S)[nH]c2cc(OC)c(OC)cc12	-92*	-8%	-83*	-13%	u	i
CCOc1ccc(CCN2C(=S)N([C@@H](Cc3ccc(O)cc3)CN3CCC[C@@H]3CN3C(=S)NC[C@@H]3Cc3ccccc3)C[C@@H]2CC(C)C)cc1	-10	-22%	-13	-3%	-9%	u
CCn1cc(C(=O)N2CCN(c3cccc(Cl)c3)CC2)c(=O)c2cc(S(=O)(=O)N3CCC(C)CC3)ccc21	x	-32%	x	u	13µM*	u
CC(NC(=O)C1CC1)c1nnc2n1CCN(Cc1cccc(F)c1F)CC2 (configuration not stated)	x	x	x	x	x	i
Cn1cc(S(=O)(=O)N2CCCCCC2)cc1C(=O)NCc1ccccc1Cl	x	1%	x	-29%	5µM*	i
Cc1ccc2occ(/C=N/NC(=O)[C@@H](N)Cc3ccccc3)c(=O)c2c1	1	10µM*	-3	7%	-22%	i
CCCOc1ccc2c(c1)CC[C@@H]1[C@@H]2CC[C@]2(C)C(OC)CC[C@@H]12 (some centres not stated)	x	x	x	1%	x	i
Cc1cccc(C(=O)Nc2ccc(C(=O)/C=C/c3cccnc3)cc2)c1	3	-60%	10	u	1.4µM*	u
CCN1CCCC1CNCc1cc2ccc(SC)cc2nc1-c1cc(OC)ccc1OC (configuration not stated)	x	x	x	x	x	i
O=C1Cc2cc(CCN3CCN(c4nsc5ccccc45)CC3)c(Cl)cc2N1	x	x	x	u	x	35µM*
O=[N+]([O-])c1ccc(O/N=[N+](\[O-])N2CCN(c3ccccc3)CC2)c([N+](=O)[O-])c1	x	-25%	x	x	11µM*	x
CCc1ccc(NC2=CC(=O)C(=O)c3ccccc32)cc1	-4	2.8µM*	-7	u	2µM*	u
COc1ccc(S(=O)(=O)NCc2cccnc2)cc1	-6	25%	5	-42%	0%	i
CCN(CC)/[N+]([O-])=N/Oc1ccc([N+](=O)[O-])cc1[N+](=O)[O-]	x	-13%	x	x	0%	x
CC(C)N(CCC(=O)c1ccc2ccccc2c1)Cc1ccccc1	-13	-64%	8	0%	11µM*	u
Cc1cc(C(=O)Nc2ccccc2-c2nc(CNC(=O)c3sc(C)nc3C)c(C)o2)c(C)o1	x	x	x	x	x	i
O=C(CCN1CCN(C(=O)OCc2cc(Cl)cc(Cl)c2)CC1)c1ccc2[nH]c(=O)oc2c1	x	x	x	6%	x	x
CCC(=O)C1=C(c2ccccc2)N(C(=O)CC)n2c(nnc2-c2ccccc2)S1	x	-2%	x	x	-2%	x
Cc1ccc(C(=O)N2CCOc3ccc(CN4CCN(Cc5ccccn5)CC4)cc3C2)cc1	x	x	x	x	x	i
Nc1c(N2CCCC2)cc(Cl)c2nonc12	u	-96%	7	-20%	10µM*	i
O=C(C[n+]1ccc2ccccc2c1)c1ccc(F)cc1	x	-49%	x	x	u	x
Cc1ccc(C(=O)NNC(=S)NC(=O)c2ccccc2)cc1	-24	-18%	-13	u	-27%	i
O=C(NC1CCCC1)c1ccc(CSc2nc3ccncc3n2Cc2cccc(F)c2)cc1	x	-35%	x	-25%	u	u
OC(CNCCNc1ncccc1C(F)(F)F)Cn1ccc2ccccc21 (configuration not stated)	x	16µM*	1	x	u	i
CCOC(=O)c1c(NC(=O)CSc2nncs2)sc(C)c1-c1ccccc1	-27	0%	-19	-6%	11µM*	i
